# Laboratory results: PubChem BioAssay (Tox21)
# Where “and” joins values, the source holds several entries; their conditions need not be identical. Identical values can stand only once. Records with an inconclusive call do not appear. Where a call stands in place of a potency, no number is given. The source holds several records for some structures; these can differ, active in one and inactive in another. Calls of active or inactive are those of the source. Unless noted, calls come from the whole dose curve; as a rule, active = well fitted curve in the direction sought with a large enough effect in the repeat runs; inconclusive = weak or mixed curves; inactive = no such curve, though single readings can be large; an effect the other way counts as inactive or inconclusive.
# How the values were obtained:
# [1] = qHTS assay to identify small molecule agonists of the estrogen receptor alpha (ER-alpha) signaling pathway in the presence of an antagonist - cell viability counter screen (AID 1259386);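 note: cells exposed to compounds for 22 h at 37 °C before the viability read; nearly all actives have a fitted effect of over 30% in size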; note: potency is the fitted concentration of half-maximal effect
# Method in brief: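 ICI-182,780 at 10.0nM final accompanies the compound titration (15 concentrations, 22hr, 37C) on VM7Luc4E2 cells. The CellTiter-Fluor fluorescence readout runs in the same wells as the luciferase assay.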
# [2] = target: Progesterone receptor (Homo sapiens) (UniProt P06401); assay: qHTS assay to identify small molecule agonists of the progesterone receptor (PR) signaling pathway (AID 1346784; calls by dose curve; note: nearly all actives have a fitted effect of over 30% in size)
# Progesterone receptor (Homo sapiens), sequence (P06401 whole entry, looked up): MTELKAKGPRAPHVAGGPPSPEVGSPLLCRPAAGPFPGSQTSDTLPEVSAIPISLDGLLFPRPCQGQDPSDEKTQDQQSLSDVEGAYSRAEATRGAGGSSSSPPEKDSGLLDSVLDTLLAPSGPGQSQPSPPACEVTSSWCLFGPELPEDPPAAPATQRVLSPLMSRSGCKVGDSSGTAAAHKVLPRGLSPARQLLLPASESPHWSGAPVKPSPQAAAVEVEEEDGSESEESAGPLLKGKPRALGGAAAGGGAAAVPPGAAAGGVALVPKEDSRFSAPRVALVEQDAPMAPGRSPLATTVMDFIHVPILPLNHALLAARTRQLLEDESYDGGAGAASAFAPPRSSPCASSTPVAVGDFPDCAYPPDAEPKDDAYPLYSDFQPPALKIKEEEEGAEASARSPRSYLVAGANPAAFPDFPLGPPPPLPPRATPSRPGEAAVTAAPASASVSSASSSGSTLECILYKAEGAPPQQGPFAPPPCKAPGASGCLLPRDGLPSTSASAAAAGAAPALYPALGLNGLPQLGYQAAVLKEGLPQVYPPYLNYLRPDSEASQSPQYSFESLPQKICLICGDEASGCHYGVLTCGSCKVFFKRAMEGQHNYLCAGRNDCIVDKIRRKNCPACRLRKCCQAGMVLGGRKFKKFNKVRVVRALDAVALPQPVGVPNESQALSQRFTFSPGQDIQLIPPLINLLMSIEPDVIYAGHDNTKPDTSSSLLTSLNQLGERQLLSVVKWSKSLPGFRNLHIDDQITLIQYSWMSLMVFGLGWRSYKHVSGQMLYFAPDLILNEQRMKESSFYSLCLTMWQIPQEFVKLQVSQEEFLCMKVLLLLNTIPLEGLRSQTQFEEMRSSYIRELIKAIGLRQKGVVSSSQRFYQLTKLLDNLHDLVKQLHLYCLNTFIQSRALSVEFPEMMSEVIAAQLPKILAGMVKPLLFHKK
# Method in brief: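 PR-UAS-bla HEK 293T cells (beta-lactamase reporter under UAS) in 2% charcoal-stripped FBS, dosed with 23 nL compound after 6 hr, incubated 16hr at 37C. LiveBLAzer B/G FRET substrate added, fluorescence read after 2 hours.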
# [3] = qHTS assay to identify small molecule agonists of the progesterone receptor (PR) signaling pathway - cell viability counter screen (AID 1346799; calls by dose curve; note: nearly all actives have a fitted effect of over 45% in size; note: potency is the fitted concentration of half-maximal effect)
# Method in brief: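 Counter screen in the PR-UAS-bla HEK293T wells (2% charcoal-stripped FBS, 16 h compound exposure at 37 C) after the bla read. CellTiter-Glo added, 30 min at room temperature, luminescence read as cell viability.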
# [4] = qHTS assay to identify small molecule antagonists of the TGF-beta/Smad signaling pathway - cell viability counter screen (AID 1346824); note: nearly all actives have a fitted effect of over 50% in size
# Method in brief: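 Cytotoxicity counter-screen run in the same wells as the beta-lactamase Smad reporter read: CellTiter-Glo luminescence after 30 min at room temperature. HEK 293T SBE-bla cells had 5 hr compound exposure at 37 C with TGF-beta1 (0.25 ng/mL stock).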
# [5] = qHTS assay to identify small molecule agonists of the TGF-beta/Smad signaling pathway (AID 1346859; active = well fitted activation curve with a large enough effect in the signal ratio in the repeat runs, not every such curve was filed as active; the % refers to the signal ratio; note: series mostly up to about 77 µM)
# Method in brief: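 SBE-bla HEK293T cells plated overnight, then compound exposure for 5 h at 37 C. Beta-lactamase reporter read with LiveBLAzer B/G FRET substrate after 2 h at room temperature, fluorescence at 405 nm excitation, 460/530 nm emission.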
# [6] = target: Thyrotropin-releasing hormone receptor (Homo sapiens) (UniProt P34981); assay: qHTS assay to identify small molecule agonists of the thyrotropin-releasing hormone receptor (TRHR) signaling pathway (AID 1346891; calls by dose curve; note: series mostly up to about 58 µM)
# Thyrotropin-releasing hormone receptor (Homo sapiens), sequence (P34981 whole entry, looked up): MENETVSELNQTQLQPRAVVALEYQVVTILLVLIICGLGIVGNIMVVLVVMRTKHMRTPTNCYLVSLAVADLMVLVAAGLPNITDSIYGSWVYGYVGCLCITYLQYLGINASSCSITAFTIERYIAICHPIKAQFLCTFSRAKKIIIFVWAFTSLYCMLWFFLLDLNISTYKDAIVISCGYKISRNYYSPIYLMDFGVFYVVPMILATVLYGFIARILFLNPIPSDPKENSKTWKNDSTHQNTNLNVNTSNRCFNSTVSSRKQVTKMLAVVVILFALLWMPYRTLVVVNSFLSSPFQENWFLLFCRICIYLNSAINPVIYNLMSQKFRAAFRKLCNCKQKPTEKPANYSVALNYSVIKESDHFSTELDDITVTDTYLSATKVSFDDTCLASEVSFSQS
# Method in brief: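 HEK293 cells expressing TRHR plated 18 h at 37 C/5% CO2, calcium dye-loaded 2 h at 37 C, then compound added (agonist mode); kinetic calcium fluorescence read 3 min at 1 s intervals; 15 concentrations in triplicate.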
# [7] = Human pregnane X receptor (PXR) small molecule agonists, qHTS cell viability counter screen (AID 1346977); note: nearly all actives have a fitted effect of over 50% in size; note: potency is the fitted concentration of half-maximal effect
# Method in brief: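 PXR-Luc HepG2 cells (2,000/well, 5% charcoal-stripped FBS) preincubated 5 hr, then exposed to compounds 24 hr at 37 C. Viability read in the same wells by CellTiter-Fluor fluorescence, reagent added at 23 hr, 1 hr incubation.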
# [8] = Caspase-3/7 induction in HepG2 cells by small molecules, qHTS assay (AID 1346978); note: nearly all actives have a fitted effect of over 15% in size
# Method in brief: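 Caspase-3/7 induction was measured by Caspase-Glo 3/7 luminescence (30 min, room temperature) after a 17 hr compound exposure of wild-type HepG2 cells seeded at 2,000 per well and pre-incubated 5 hr.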
# [9] = Caspase-3/7 induction in CHO-K1 cells by small molecules, qHTS cell viability counter screen (AID 1346979); note: nearly all actives have a fitted effect of over 35% in size; note: potency is the fitted concentration of half-maximal effect
# Method in brief: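 Wild-type CHO-K1 cells (1,500/well) treated with compound after 5 h plating; after 16 h at 37C, viability read as CellTiter-Fluor fluorescence following 1 h reagent incubation, in the same wells as the caspase read.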
# [10] = Caspase-3/7 induction in CHO-K1 cells by small molecules, qHTS assay (AID 1346980); note: nearly all actives have a fitted effect of over 15% in size
# Method in brief: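 Luminescent Caspase-Glo 3/7 read (30min, room temperature) quantified apoptosis induction. Cells were wild-type CHO-K1, treated with compound for 17hr at 37 C and 5% CO2.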
# [11] = Caspase-3/7 induction in HepG2 cells by small molecules, qHTS cell viability counter screen (AID 1346981); note: nearly all actives have a fitted effect of over 30% in size; note: potency is the fitted concentration of half-maximal effect
# Method in brief: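 Multiplexed with the caspase-3/7 assay: HepG2 cells, 16 hr compound treatment, CellTiter-Fluor viability detection by fluorescence.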
# [12] = target: Nuclear receptor subfamily 1 group I member 2 (Homo sapiens) (UniProt O75469); assay: Human pregnane X receptor (PXR) small molecule agonists, qHTS assay (AID 1346982); note: nearly all actives have a fitted effect of over 35% in size; note: potency is the fitted concentration of half-maximal effect
# Nuclear receptor subfamily 1 group I member 2 (Homo sapiens), sequence (O75469 whole entry, looked up): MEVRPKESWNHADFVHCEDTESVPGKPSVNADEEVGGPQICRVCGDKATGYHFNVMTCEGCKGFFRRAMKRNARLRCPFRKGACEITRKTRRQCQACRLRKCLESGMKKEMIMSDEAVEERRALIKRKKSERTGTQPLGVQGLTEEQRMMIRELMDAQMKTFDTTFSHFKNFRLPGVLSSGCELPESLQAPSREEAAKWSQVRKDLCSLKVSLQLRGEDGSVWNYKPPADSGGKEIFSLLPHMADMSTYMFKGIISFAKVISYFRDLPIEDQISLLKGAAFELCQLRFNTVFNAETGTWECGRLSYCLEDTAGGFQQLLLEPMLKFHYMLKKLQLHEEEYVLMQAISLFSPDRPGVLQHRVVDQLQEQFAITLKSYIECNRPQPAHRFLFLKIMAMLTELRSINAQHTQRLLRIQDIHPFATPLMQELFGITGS
# Method in brief: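 We seeded PXR-Luc HepG2 cells in assay medium containing 5% charcoal-stripped FBS, added compounds 5 hr later, incubated 24 hr, and read luminescence with ONE-Glo reagent.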
# [13] = target: Acetylcholinesterase (Homo sapiens) (UniProt P22303); assay: Acetylcholinesterase (AChE) small molecule antagonists: colormetric cell-based qHTS assay (AID 1347395; calls by dose curve; note: nearly all actives have a fitted effect of over 30% in size; note: potency is the fitted concentration of half-maximal effect)
# Acetylcholinesterase (Homo sapiens), sequence (P22303 whole entry, looked up): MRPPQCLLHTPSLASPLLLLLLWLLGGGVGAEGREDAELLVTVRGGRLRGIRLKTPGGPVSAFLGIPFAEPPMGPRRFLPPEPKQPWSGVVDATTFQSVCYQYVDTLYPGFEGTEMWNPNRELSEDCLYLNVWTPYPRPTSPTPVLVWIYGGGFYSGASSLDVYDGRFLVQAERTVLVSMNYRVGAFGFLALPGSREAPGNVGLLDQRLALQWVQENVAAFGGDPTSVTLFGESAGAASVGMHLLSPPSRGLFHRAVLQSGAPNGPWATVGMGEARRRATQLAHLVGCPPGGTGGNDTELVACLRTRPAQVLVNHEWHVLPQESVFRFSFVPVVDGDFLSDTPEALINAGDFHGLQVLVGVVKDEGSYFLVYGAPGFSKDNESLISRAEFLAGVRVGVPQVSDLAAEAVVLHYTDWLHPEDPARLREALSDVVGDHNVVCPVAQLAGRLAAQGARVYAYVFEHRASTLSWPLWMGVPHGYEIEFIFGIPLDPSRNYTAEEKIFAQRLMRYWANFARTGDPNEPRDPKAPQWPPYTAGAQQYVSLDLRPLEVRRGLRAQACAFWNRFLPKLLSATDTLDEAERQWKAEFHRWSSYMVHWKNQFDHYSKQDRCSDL
# Method in brief: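 SH-SY5Y cells attached overnight, exposed to compound 30 min at 37 C, then given DTNB/acetylthiocholine; after 90 min at 37 C, colorimetric thiocholine read gives cellular AChE activity.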
# [14] = target: Acetylcholinesterase (Homo sapiens) (UniProt P22303); assay: Acetylcholinesterase (AChE) small molecule antagonists: enzyme-based qHTS assay (AID 1347397; calls by dose curve; note: nearly all actives have a fitted effect of over 55% in size; note: potency is the fitted concentration of half-maximal effect); conditions: Potency: AChE enzyme activity inhibition
# Method in brief: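 rhAChE 50 mU/mL (dispensed) + cpd or DMSO, 30 min RT; add DTNB/acetylthiocholine cocktail, 10 min RT; colorimetric thiocholine readout. qHTS, 1536-well format.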
# [15] = qHTS assay to identify small molecule agonists of the TGF-beta/Smad signaling pathway - cell viability counter screen (AID 1346829); note: top concentration of the series differs between compounds; nearly all actives have a fitted effect of over 45% in size
# Method in brief: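 Luminescence from CellTiter-Glo, read after a 30 min room-temperature incubation, gives cell viability of SBE-bla HEK 293T cells treated 5 hr with compounds at 37 C.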
# [16] = target: Thyrotropin-releasing hormone receptor (Homo sapiens) (UniProt P34981); assay: qHTS assay to identify small molecule antagonists of the thyrotropin-releasing hormone receptor (TRHR) signaling pathway (AID 1346877; active = well fitted inhibition curve with a large enough effect in the repeat runs, not every such curve was filed as active; note: series mostly up to about 51 µM)
# Method in brief: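 Screening used HEK293 cells engineered with TRHR, with a brief 5 min room-temperature compound exposure preceding addition of TRH to 1 nM. The read-out was kinetic calcium-dye fluorescence, concentration-response from 15 doses in triplicate.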
# [17] = qHTS assay to identify small molecule antagonists of the progesterone receptor (PR) signaling pathway - cell viability counter screen (AID 1346798); note: nearly all actives have a fitted effect of over 50% in size; note: potency is the fitted concentration of half-maximal effect
# Method in brief: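 PR-UAS-bla HEK293T cells, 3,000/well in 2% charcoal-stripped FBS medium, dosed with compounds plus R5020 agonist and incubated 16 h at 37C. Viability then measured in the same wells by CellTiter-Glo luminescence after 30 min at RT.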
# [18] = target: Progesterone receptor (Homo sapiens) (UniProt P06401); assay: qHTS assay to identify small molecule antagonists of the progesterone receptor (PR) signaling pathway (AID 1346795; active = well fitted inhibition curve with a large enough effect in the signal ratio in the repeat runs, not every such curve was filed as active; the % refers to the signal ratio; note: potency is the fitted concentration of half-maximal effect)
# Method in brief: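 PR-UAS-bla HEK293T cells with beta-lactamase reporter under UAS control, in 2% charcoal-stripped FBS, treated with compounds plus 1 nM promegestone (R5020, final) for 16 hr at 37C. Read-out: FRET beta-lactamase substrate fluorescence after 2 hr at room temperature.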
Structure (SMILES),Potency [1],Potency [2],Potency [3],Potency [4],outcome [5],Potency [6],Potency [7],Potency [8],Potency [9],Potency [10],Potency [11],Potency [12],Potency [13],Potency [14],Potency [15],Potency [16],Potency [17],Potency [18]
CCOP(=S)(OCC)Oc1nc(Cl)c(Cl)cc1Cl,inactive,inactive,61.3 µM (active) and inactive,inactive,inactive,inactive,inactive,inactive,inactive,inactive,inactive,17.3 µM (active) and inactive,35.7 µM (active) and 35.6 µM (active),79.9 µM (active),,,,
Brc1ccc(Oc2ccccc2)cc1,inactive,inactive,inactive,inactive,inactive,inactive,inactive,inactive,inactive,inactive,inactive,inactive,inactive,inactive,inactive,inactive,,
O=C(N[C@H](c1ccccc1)[C@@H]1CN2CCC1CC2)c1c(Cl)ccc(C(F)(F)F)c1Cl,inactive,inactive,,inactive,,,49.3 µM (active),inactive,78.1 µM (active),inactive,55.3 µM (active),inactive,,,inactive,,,
CO/C=C(/C(=O)OC)c1ccccc1COc1cccc(C(F)(F)F)n1,8.63 µM (active),inactive,,inactive,inactive,inactive,1.93 µM (active),inactive,0.385 µM (active),inactive,,34.3 µM (active),inactive,inactive,,,inactive,
COC(=O)C(Br)CBr (centres undefined),inactive,inactive,inactive,inactive,inactive,inactive,inactive,inactive,inactive,inactive,inactive,inactive,inactive,inactive,,inactive,,
II,inactive,inactive,10.9 µM (active),inactive,inactive,,inactive,inactive,54.5 µM (active),inactive,inactive,inactive,inactive,,inactive,,,
C=CC(=O)NCNC(=O)C=C,inactive,inactive,,,inactive,inactive,inactive,inactive,,inactive,inactive,30.6 µM (active),inactive,inactive,inactive,inactive,inactive,
N#Cc1cc(I)c(O)c(I)c1,48.6 µM (active),inactive,,inactive,inactive,inactive,43.3 µM (active),,68.6 µM (active),inactive,,54.5 µM (active),inactive,inactive,inactive,,,
COc1ccc(-c2ccccc2)cc1NNC(=O)OC(C)C,,,,inactive,inactive,inactive,,inactive,,inactive,,71.5 µM (active),inactive,inactive,inactive,inactive,,
CC(c1ccc(O)cc1)(c1ccc(O)cc1)c1ccc(O)cc1,inactive,,,inactive,inactive,,,,68.6 µM (active),inactive,,68.6 µM (active),inactive,inactive,inactive,,,19.3 µM (active)
CCOP(=S)(OCC)SCn1nnc2ccccc2c1=O,,inactive,,inactive,inactive,inactive,,inactive,68.6 µM (active),inactive,,6.86 µM (active),12.6 µM (active),35.6 µM (active),inactive,inactive,,27.3 µM (active)
O=C(NCc1cccnc1)Nc1ccc([N+](=O)[O-])cc1,inactive,,43.3 µM (active),,,,inactive,inactive,inactive,inactive,inactive,inactive,inactive,inactive,,inactive,24.3 µM (active),
O=C=Nc1ccc(Cl)cc1,inactive,,,inactive,inactive,inactive,inactive,,inactive,inactive,inactive,1.54 µM (active),inactive,inactive,inactive,inactive,,
BrCCCCBr,inactive,,inactive,,inactive,inactive,inactive,inactive,inactive,inactive,,inactive,inactive,inactive,inactive,inactive,inactive,
O=C(OC1CCCCC1)c1ccccc1C(=O)OC1CCCCC1,,,,,inactive,inactive,,inactive,,inactive,,5.74 µM (active),inactive,inactive,inactive,,inactive,16.2 µM (active)
